# About 14,000 (4.5%) of roughly 310,000 compounds showed an effect of 50% or more. The effect is printed as a negative number. For the sample, strong results were picked, then their nearest neighbours and some compounds at random.
# Target: human ether-à-go-go-related gene (hERG) potassium channel (human, UniProt Q12809)
# Assay: primary screen, population patch clamp on CHO cells stably expressing hERG; higher = less effect of the substance
# 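Also: peak tail current of the secondary pulse compared with the same well before compound.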
# Chain of human ether-à-go-go-related gene (hERG) potassium channel (Q12809 whole entry, looked up): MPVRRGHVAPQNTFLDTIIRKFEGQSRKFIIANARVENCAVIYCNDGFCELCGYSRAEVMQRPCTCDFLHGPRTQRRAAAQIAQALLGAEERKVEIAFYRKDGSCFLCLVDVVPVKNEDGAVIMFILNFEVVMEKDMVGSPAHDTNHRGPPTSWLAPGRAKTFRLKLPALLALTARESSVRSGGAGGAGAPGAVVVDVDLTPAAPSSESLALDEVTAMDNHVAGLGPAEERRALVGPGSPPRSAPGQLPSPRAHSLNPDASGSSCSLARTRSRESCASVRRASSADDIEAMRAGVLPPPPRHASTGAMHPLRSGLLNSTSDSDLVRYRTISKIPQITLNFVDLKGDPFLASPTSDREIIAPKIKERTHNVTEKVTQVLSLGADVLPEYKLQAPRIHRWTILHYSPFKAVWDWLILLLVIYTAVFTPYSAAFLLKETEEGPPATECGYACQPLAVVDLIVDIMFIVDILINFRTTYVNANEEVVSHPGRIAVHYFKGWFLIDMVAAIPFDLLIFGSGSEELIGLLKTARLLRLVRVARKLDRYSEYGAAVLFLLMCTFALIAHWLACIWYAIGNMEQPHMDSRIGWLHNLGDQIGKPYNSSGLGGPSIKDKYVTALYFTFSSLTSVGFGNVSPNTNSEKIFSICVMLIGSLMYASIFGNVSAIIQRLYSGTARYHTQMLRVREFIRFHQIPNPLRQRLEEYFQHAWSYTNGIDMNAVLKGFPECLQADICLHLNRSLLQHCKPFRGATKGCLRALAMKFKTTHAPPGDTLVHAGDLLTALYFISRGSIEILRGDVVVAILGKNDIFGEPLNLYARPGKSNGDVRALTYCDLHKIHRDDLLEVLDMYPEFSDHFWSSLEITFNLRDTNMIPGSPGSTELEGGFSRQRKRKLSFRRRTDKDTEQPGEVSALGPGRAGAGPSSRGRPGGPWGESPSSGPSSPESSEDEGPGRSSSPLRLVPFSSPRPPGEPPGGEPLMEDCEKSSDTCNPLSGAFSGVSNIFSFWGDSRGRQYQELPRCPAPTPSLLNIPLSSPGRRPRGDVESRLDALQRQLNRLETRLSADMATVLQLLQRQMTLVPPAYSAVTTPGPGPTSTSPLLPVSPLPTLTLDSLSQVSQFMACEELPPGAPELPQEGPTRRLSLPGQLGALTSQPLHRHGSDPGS
row,Compound,"hERG current change (%, negative = inhibition) at 10uM [%]"
1,Cc1cc(=O)oc2cc(OCC(=O)OCC(=O)N(CCC#N)c3ccccc3)ccc12,6.04
2,N#C/C(=C\c1ccccc1)C(=O)NC1CC1,11.3
3,O=C(NCC1CCCO1)C(c1ccncc1)N(Cc1cccs1)C(=O)Cn1nnc(-c2ccc(F)cc2)n1 (centres unmarked),-60.1
4,O=C(Nc1cccc(S(=O)(=O)N2CCCC2)c1)c1cccc(OC(F)F)c1,-56.4
5,CC1(C)NC(=O)N(CC(O)CN(c2ccccc2)S(=O)(=O)c2ccccc2[N+](=O)[O-])C1=O (centres unmarked),13.7
6,c1ccc2[nH]c(CCCc3nc4ccccc4[nH]3)nc2c1,-7.32
7,Cc1ccc(Nc2c([N+](=O)[O-])cc(C(=O)N3CC(=O)Nc4ccccc43)cc2[N+](=O)[O-])c(C)c1,15.2
8,COc1ccc(NC(=O)CSc2ccc3nnc(-c4cccnc4)n3n2)cc1OC,1.17
9,CCN1CCN(C(=O)c2nn(C)c3c2CS(=O)(=O)c2ccccc2-3)CC1,12
10,COc1ccc(CCN2CC(O)=C(c3nc(C)cs3)C2=N)cc1OC,-21.8
11,O=C(COc1c(Br)cc(Br)cc1Br)N/N=C/c1ccco1,14.2
12,O=C(Nc1ccccc1Cc1ccccc1)c1ccc2c(c1)SC1=NS(=O)(=O)CCN12,-5.78
13,CCCNC(=O)C1CCN(S(=O)(=O)c2cccs2)CC1,28.1
14,COc1ccccc1NC(=O)/C(=C\c1cccnc1)NC(=O)c1ccccc1,-65.5
15,COc1ccc(C(=O)CSc2nnc(-c3ccoc3C)n2CC2CCCO2)cc1 (centres unmarked),-11.7
16,O=C(CCN1CCN(C/C=C/c2ccccc2)CC1)Nc1ccccc1,-74.9
17,Cc1ccc(C(C)C)c(OCC(=O)Nc2ccc(Cl)cn2)c1,-8.82
18,CN(C)CCNC(=O)Cn1ccc2cc(S(=O)(=O)N3CCCCC3)ccc21,8.47
19,CCOC(=O)Cc1csc(NC(=O)CSc2nnc(Cc3csc(N)n3)n2C)n1,-1.19
20,CCc1sc(C(=O)N2CCN(c3ccc(F)cc3)CC2)cc1C,-16.3
21,CCN(Cc1ccccc1)C(=O)c1ccc(N(C)S(=O)(=O)c2ccc(C)cc2)cc1,-38.7
22,COc1ccc(-c2cnnc(N/N=C/c3ccc(O)c(O)c3)n2)cc1,2.82
23,OCCC1CN(Cc2cnn(-c3ccccc3Cl)c2)CCN1Cc1ccsc1 (centres unmarked),-11.7

row,Compound,"hERG current change (%, negative = inhibition) at 10uM [%]"
1,O=C(NC(=O)c1csnn1)Nc1ccccc1Cl,9.03
2,O=C(COC(=O)c1cc(=O)c2ccccc2o1)NCC1CCCCC1,6.26
3,CC(C)CNC(C(=O)Nc1ccc([N+](=O)[O-])cc1Br)c1ccccc1.O=C(O)C(=O)O (centres unmarked),-9.16
4,N#CC1=C(N)Oc2cc(O)ccc2C1c1cccnc1 (centres unmarked),27.4
5,CCCCCCCNC1=CC(=O)CC(c2ccccc2)C1 (centres unmarked),-81.3
6,CCOc1ccc(OCCC(=O)OCC(=O)c2c(N)n(C)c(=O)n(C)c2=O)cc1,-23
7,O=C(OCC(=O)N1CCN(C(=O)c2ccco2)CC1)c1ccccc1O,-18.2
8,O=C(CN1C(=O)NC(c2ccccc2)(c2ccccc2)C1=O)N1CCN(c2ccccc2F)CC1,-17.4
9,Cc1ccc(NC(=O)c2sc3nc(N4CCOCC4)c4c(c3c2N)CC(C)(C)OC4)cc1,5.7
10,O=C(NCCOc1ccccc1Cl)c1ncn[nH]1,-2.83
11,CN(C)c1ccc(NC(=O)CN2CCC(C(=O)c3ccc(F)cc3)CC2)cc1,-32.1
12,Cc1cccc(OC(C)C(=O)Nc2nccs2)c1 (centres unmarked),8.8
13,COCCCNCCCCOc1c(Cl)cc(C)cc1Br.O=C(O)C(=O)O,-49.2
14,CCOC(=O)c1cnc2ccc(C(=O)OC)cc2c1NCCc1ccc(OC)c(OC)c1,-3.95
15,Cc1cc(OC(C)C(=O)NNC(=O)Nc2ccc(F)cc2F)cc(C)c1Cl (centres unmarked),22.3
16,COc1ccc(N2C(=O)CC(N3CCN(c4ccccc4OC)CC3)C2=O)cc1 (centres unmarked),6.7
17,Cl.OC(COc1ccccc1)CN1CCN(CC(O)COc2ccccc2)CC1 (centres unmarked),-61.7
18,O=C(c1ccccc1-c1nc(-c2ccc(F)cc2)no1)N1CCCC1,-30.8
19,Cc1cccc(CCNC(=O)Cn2ncc3c([nH]c4ccccc43)c2=O)c1,14.2
20,COc1ccc(NC(=O)c2cc(OC)c(OC)c(OC)c2)cc1S(=O)(=O)N1CCCCC1,15.5
21,Cn1c(=O)c2c(nc(SCc3cccnc3)n2Cc2ccc(F)cc2)n(C)c1=O,-30.7
22,Cc1ccc(S(=O)(=O)N2CCC(C(=O)Nc3ccccc3N3CCCCC3)CC2)cc1C,-9.46
23,COc1ccc(-c2nnc(SCC(=O)NCc3cccs3)n2C)cc1,-1.49

row,Compound,"hERG current change (%, negative = inhibition) at 10uM [%]"
1,CCCCNc1nc2c(c(=O)[nH]c(=O)n2C)n1CCOc1ccccc1,3.6
2,CN(CCC#N)C(=O)COC(=O)[C@H](Cc1ccccc1)N1C(=O)c2ccccc2C1=O,-2.25
3,COc1ccc(Br)cc1C(=O)Nc1cc(C)cc(C)c1,5.21
4,Oc1ccc(-c2nc3ccccn3c2NCc2ccc3c(c2)OCO3)cc1,-45.8
5,CN(c1ccccc1)C(c1ccc(F)cc1)c1nnnn1CC1CCCO1.Cl (centres unmarked),-14.1
6,COc1ccc(-c2nc3cc(C)ccn3c2NCc2ccc3c(c2)OCO3)cc1,-67.5
7,COc1ccc(NCc2nnc(SCC(=O)Nc3ccc(OC)cc3)n2C)cc1,-62.3
8,S=C(NCc1ccccn1)Nc1ccc(Cl)cc1Cl,6.07
9,Cc1ccc2c(c1)nnn2C1CCN(CC(=O)c2ccc(Cl)cc2)CC1,-45.9
10,O=C(NCC1(N2CCOCC2)CCCCC1)c1cccc(S(=O)(=O)Nc2ccc(F)cc2)c1,-44.1
11,Cc1cccc(N2CCN(C(=O)CSCc3c(C)noc3C)CC2)c1C,-14.9
12,C=CCn1c(NCCc2ccccc2)nc2c1c(=O)n(C)c(=O)n2C,-1.17
13,O=[N+]([O-])c1ccc(SCCc2ccccn2)cc1,-44.3
14,Cc1ccccc1CN1CCN(CCCc2ccccc2)C(CCO)C1 (centres unmarked),-70
15,CSc1ccc(CNC(=O)C2CCC(=O)N(Cc3cccc(F)c3)C2)cc1 (centres unmarked),-62.4
16,CCN1CCCC1CNC(=O)C(=O)NC1CC1 (centres unmarked),10.3
17,CC(C)(C)C(=O)OCc1nc(-c2ccc3c(c2)OCCO3)cs1,10.8
18,COc1ccc(-n2ccc3ccccc32)cc1,13
19,Cc1ccc(OCC(=O)Nc2ccc(CN3CCCCC3)cc2)c(C)c1,-69.4
20,Cc1oc(-c2ccc(Cl)cc2)nc1CS(=O)CC(=O)NCCN1CCCCCC1 (centres unmarked),-39.4
21,CCOC(=O)c1oc2ccc(Br)cc2c1NC(=O)CN1CCN(C)CC1,-65.8
22,CCOC(=O)c1ccc(P(=O)(c2ccccc2)c2ccccc2)cc1,-18.2
23,Cc1ccc(S(=O)(=O)N2CCN(Cc3nc4ccccc4n3C)CC2)cc1,-53.5

row,Compound,"hERG current change (%, negative = inhibition) at 10uM [%]"
1,CN(CCO)S(=O)(=O)c1ccc2c(c1)C(=NN)c1cc(S(=O)(=O)N(C)CCO)ccc1-2,9.76
2,CC(NC(=O)c1cccs1)C(=O)NC1=NCCS1 (centres unmarked),1.3
3,CCN1CCN(C(c2cccs2)C(C)NC(=O)NC2CCCCC2)CC1 (centres unmarked),-45.5
4,COc1cc2[nH]c(=O)n(CCC(=O)NCCCN3CCN(c4ccccc4F)CC3)c(=O)c2cc1OC,-35.4
5,COc1ccc(NC(=O)c2cccc3cccnc23)cc1S(N)(=O)=O,29.2
6,COc1ccc(CCNC(=O)C2CCN(C(=O)c3cccs3)CC2)cc1,-0.649
7,Cc1ccc(-c2nc(C(F)(F)F)cc(=O)[nH]2)cc1,12.7
8,CN1CCN(NC(=O)c2ccc(Cl)c([N+](=O)[O-])c2)CC1,8.74
9,Cc1ccc(CN(C)C(=O)c2ccccc2Sc2ccccc2C#N)cc1,23.4
10,CC(=O)Nc1ccc(NC(=O)C(C)OC(=O)C2CC(=O)N(CCc3ccccc3)C2)cc1 (centres unmarked),14.4
11,COc1ccccc1N/C(=N/S(=O)(=O)c1ccc(Cl)cc1)c1ccccc1,-35.1
12,Nc1ccc2nc3c(c(Cl)c2c1)CCCC3,-22.7
13,Cc1ccc(C(=O)NCCCNC(=O)c2ccco2)cc1C,14.7
14,CSCCC1NC(=O)N(CC(=O)N2CCc3ccccc3C2)C1=O (centres unmarked),-1.18
15,CCC(C)c1ccc(S(=O)(=O)N2CCN(C(C)C(=O)NC3CCCC3)CC2)cc1 (centres unmarked),-79.1
16,COc1ccccc1CCN1CCCC(CN(C)C(=O)c2ccoc2)C1 (centres unmarked),-51.2
17,CCN(CC(=O)NCc1ccc(Cl)cc1)C(=O)COc1cccc(Cl)c1,-73.5
18,CC(=O)N1Cc2ccccc2CC1C(=O)O (centres unmarked),-7.43
19,COc1ccc(NC(=O)CSc2nccn2Cc2ccco2)cc1OC,11.3
20,CC1CN(S(=O)(=O)c2cccc(C(=O)N(CCc3ccccc3)Cc3ccccc3)c2)CC(C)O1 (centres unmarked),-7
21,CC(=O)c1ccc(N2CCN(S(=O)(=O)c3c(C(=O)N4CCCCC4)c(C)n(C)c3C)CC2)cc1,-2.75
22,CCn1c(CNC(=O)c2ccccc2F)nnc1SCC(=O)NC1CCCCC1C (centres unmarked),31.8
23,Cc1nn(Cc2ccc(Cl)cc2)c(C)c1NC(=O)c1cc(-c2ccc3c(c2)OCO3)on1,-3.11

# Reference: paper PMC4336329 (PLoS ONE, 2015)
